Source: PubChem BioAssay
AMA1 RON2 block: AMA1-RON2 (P. falciparum) interaction inhibition. Potency, µM (series often up to 58.2 µM), without a hit: top-dose activity change, negative = inhibition, most hits filed as inhibitors. 360,000 compounds, 0.2% hits. AlphaScreen AMA1-biotinylated RON2 peptide binding;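 note: 0% = vehicle wells and -100% = peptide control; nearly all actives have a fitted effect of over 45% in size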
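AMA1 (3D7) with his tag at 25 nM final met compounds first, then biotinylated RON2 peptide at 25 nM; detection used donor plus acceptor beads, 10 µg/mL apiece, read by AlphaScreen after 30 min at room temperature.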
SARS PLpro yeast: inhibitors of SARS-CoV papain-like protease in yeast | S. cerevisiae expressing SARS-CoV PLpro, growth rescue | Potency, µM (doses to about 32.9 µM), for inactives: top-dose activity, positive = growth rescue, hits mostly activators | 330,000 compounds, 0.19% hits; calls by dose curve; note: 0% is about no effect; nearly all actives have a fitted effect of over 55% in size
NS1 inh: influenza NS1 inhibition; Potency, µM (highest dose often 46.1 µM), for inactives: at the highest dose activity, positive = more growth; 270,000 compounds, 0.4% hits; AID 2326; calls by dose curve; note: actives are rising curves; nearly all actives have a fitted effect of over 50% in size
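S. cerevisiae expressing influenza A NS1, grown in glucose, washed, then diluted 1:100 into pH 6.0 -URA galactose medium with 23 nl compound. Growth recovery read as OD600; NS1-free strain serves as control.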
Pf growth 48h: inhibits P. falciparum growth in the first generation, 48 h; P. falciparum luciferase growth in erythrocytes, 48 h; Potency, µM (top dose mostly 28.7 µM), for the others: at the top dose activity change, negative = inhibition, most hits filed as inhibitors; 310,000 compounds, 5.9% hits; AID 504832; note: % is set by controls: 0 for no effect and ±100 for the full control effect
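Luciferase-expressing P. falciparum in infected erythrocytes (2% hematocrit, 0.1% parasitemia final) in RPMI 1640/0.5% Albumax were exposed to compound for 48 hours at 37 C, 5% CO2; growth read as luminescence.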
Pf growth 96h: P. falciparum growth inhibition at 96 hours. 320,000 compounds, 6.9% hits. P. falciparum luciferase reporter growth, 96 h. Potency, µM (top dose mostly 28.7 µM), inactives show at the highest dose activity change, negative = inhibition, hits mostly inhibitors; note: % is set by controls: 0 for no effect and ±100 for the full control effect
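Luminescence readout: decreased luciferase signal marks inhibited growth of reporter-expressing P. falciparum in infected red cells (2% hematocrit, 0.05% parasitemia final), exposed to compound two generations (96 h, 37 C, 5% CO2).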
HCV inh: HCV inhibition. Potency, µM (doses to about 41.8 µM), without a hit: top-dose activity change, negative = inhibition, most hits filed as inhibitors. Huh7.5.1 HCVcc-Cre infection, luciferase reporter, 44 h. 340,000 compounds, 3.4% hits. AID 651820; note: % is set by controls: 0 for no effect and ±100 for the full control effect
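Antiviral activity was scored by luciferase reporter output from cells infected with HCVcc-Cre (~0.5 moi) in presence of compound, 44 h infection period, cells seeded 1,000/well 4 h prior.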
Numbers without * were called inactive; ? = inconclusive; / = not tested or not shown; ! = not active in a repeat; [ ] = remark or other dose. In the library only some 12% were active in any assay of this set; here they are far more common. Unless noted, calls come from the whole dose curve; as a rule, active = well fitted curve in the direction sought with a large enough effect; inconclusive = small, poorly fitted or top-dose-only effect, or another doubt; inactive = no such curve, though single readings can be large; an effect the other way counts as inactive or inconclusive. Potency is the fitted concentration of half-maximal effect.

SMILES	AMA1 RON2 block	SARS PLpro yeast	NS1 inh	Pf growth 48h	Pf growth 96h	HCV inh
CC1(C)CC(=O)C=C(N2CCN(C3=CC(=O)CC(C)(C)C3)CC2)C1	/	-0.1%	-5.3%	40.3%	/	/
Cc1ccc(OCC(=O)N(c2ccccn2)C2CCCCC2)c(C)c1	18.3%	-3.3%	-15.2%	?	7.38µM*	-5.5%
COc1ccccc1NC(=O)C(C)N(C)Cc1ccc(Cl)s1 (configuration not stated)	?	-7.7%	-6.6%	8.28µM*	?	-19.0%
O=C(Cc1ccc(F)cc1)OCN1C(=O)c2ccccc2C1=O	-8.3%	-2.1%	-23.9%	?	14.7µM*	9.1%
O=C(Nc1ccccc1-c1nnc(SCc2ccc(Cl)cc2Cl)o1)c1ccccc1	-2.7%	-9.1%	11.7%	-3.1%	2.33µM*	?
O=C(N/N=C/c1ccc(N2CCOCC2)s1)c1ccccc1Cl	62.7%	3.1%	/	-29.7%	?	?
Cc1[nH]c(=O)c(C(=O)/C=C/c2ccccc2F)c2c1CCCC2	-7.5%	2.3%	6.7%	3.29µM*	5.22µM*	2.51µM*
COc1ccc(OC)c(/C=N/NC(=O)CNC(=O)c2ccc(S(=O)(=O)N3CCOCC3)cc2)c1	9.5%	-4.6%	-0.5%	10.4%	-8.8%	26.5%
COc1cc2c(cc1OC)CN(c1ccc(-c3ccccc3OC)nn1)CC2	-20.2%	-2.8%	-78.0%	5.22µM*	5.9%[5.75 µM]	?
O=P(c1ccccc1)(c1ccccc1)c1nc(-c2ccccc2)oc1NCc1ccccc1	-23.3%	0.4%	/	5.86µM*	9.28µM*	6.4%
CC(Sc1nnnn1C)C(=O)Nc1ccccc1 (configuration not stated)	-22.5%	-8.4%	2.5%	7.4%	30.8%	9.1%
O=C(Cc1ccc2c(c1)OCCO2)Nc1ccc(Cl)c(S(=O)(=O)N2CCOCC2)c1	-1.2%	-18.8%	/	?	9.28µM*	?
CC1CCN(c2ccc3nnc(CCC(=O)N4CCN(c5ccc(F)cc5)CC4)n3n2)CC1	-8.2%	?	-7.7%	5.22µM*	-16.6%	?
O=C(NCCNC(=O)c1ccccc1Br)c1cccnc1	-21.7%	5.9%	-10.4%	0.1%	?	1.4%
COc1ccccc1OCC(=O)Nc1nonc1NC(=O)COc1ccccc1OC	13.6%[2.32 µM]	14.7%	4.9%	?	?	15.3%
CCOC(=O)c1c(/N=C/N(C)C)sc(C=O)c1-c1ccccc1	-0.8%	-0.5%	/	-20.3%	1.4%	-10.6%
O=C(O)CNC(=O)CC1S/C(=N/N=C2\CSC(=O)N2)NC1=O (configuration not stated)	39.8µM*	4.9%	2.0%	-15.0%	4.1%	10.3%
COc1ccc(N2CCN(S(=O)(=O)c3ccc(OC)c(C(=O)N4CCCCC4)c3)CC2)cc1	-3.7%	-1.8%	-16.5%	-2.2%	10.5%	12.6µM*
O=C(CSc1c2c(nc3cc(Cl)ccc13)CCCC2)NCc1ccco1	-3.6%	-4.2%	-55.2%	-11.8%	-23.3%	11.2µM*
c1ccc2c(c1)OCC(C1=NCCN1)O2 (configuration not stated)	71.8%	1.8%	12.0%	?	4.78µM*!	-0.3%[8.37 µM]
Cc1cc(NC(=O)c2ccc(Cl)c(S(=O)(=O)N3CCCCC3)c2)no1	3.6%	-6.2%	-1.2%	?	-28.6%	?
Cc1ccc(C)c(NC(=O)CN(C)C(=O)C2=NNC(=O)CC2)c1	0.5%	-7.5%	/	/	/	6.2%
CC(=O)c1cccc(Nc2nc(-c3cccc([N+](=O)[O-])c3)cs2)c1	-2.7%	-32.5%	-19.7%	52.5%	55.4%	2.24µM*
CCOc1ccc(N2CC(=O)Nc3ccccc3NCC2=O)cc1	-10.0%	1.8%	-1.2%	-1.7%	8.28µM*	0.6%
COc1ccc(Br)cc1CNC(=O)C1CCN(S(=O)(=O)N2CCC(C)CC2)CC1	-2.9%	-4.7%	-8.1%	?	11.7µM*	-8.4%
SMILES	AMA1 RON2 block	SARS PLpro yeast	NS1 inh	Pf growth 48h	Pf growth 96h	HCV inh
Nc1ncnc2c1ncn2[C@@H]1O[C@H](C(=O)N[C@@H](CO)Cc2ccccc2)[C@@H](O)[C@H]1O	-8.6%	/	/	/	/	/
CCCC(=O)NCc1nc2ccccc2n1CC(=O)c1ccccc1	-4.4%	4.9%	7.9%	-12.4%	?	10.8%
CN1CCN(NC(=O)Nc2cccc(F)c2)CC1	-5.9%	-8.6%	-11.9%	13.0%	?	2.8%
Cc1cccc(C)c1NC(=O)Nc1ccc(S(N)(=O)=O)cc1	-5.6%	1.1%	-5.6%	?	24.7%	10.8%
Cc1cc(NC(=O)CCl)no1	-8.4%	14.7%	4.8%	2.94µM*	60.8%	?
CCCCC1(C)OC(=O)C(=Cc2ccc(N(C)C)cc2)C(=O)O1 (configuration not stated)	-5.4%	2.8%	-84.9%	14.2%	112.8%	10.6%
CC1=CC(=O)C=CC1=Nc1ccc(N(C)C)cc1	3.98µM*	/	/	/	/	/
Cn1ncc2c(NNC(=O)C3CCCCC3)ncnc21	73.4%	1.1%	/	17.6%	-1.2%	15.7%
O=C(CN1C(=O)CCS(=O)(=O)c2ccccc21)NCc1ccccc1	14.3%	6.6%	5.7%	2.1%	2.62µM*	5.4%
Cn1c2c(c(=O)n(C)c1=O)C(C(F)(F)F)(C(F)(F)F)N=C(CCC1CCCCC1)N2	-0.8%	-44.3%	-43.9%	?	11.7µM*	?
COc1ccc(CN(C)C(=O)c2ccc(NS(=O)(=O)c3ccc(F)cc3)cc2)c(OC)c1OC	6.5%	-8.0%	-9.7%	?	?	-27.8%
CCc1nnc(NC(=O)CSc2nnc(-c3ccccc3NC(=O)c3ccccc3)o2)s1	15.8%	4.1%	-5.0%	6.4%	?	11.2µM*
CCCS(=O)(=O)N1CCC(C(=O)NC2CCCC(C)C2C)CC1 (configuration not stated)	8.8%	0.2%	-0.6%	16.7%	9.28µM*	12.4%
COc1cc(OC)cc(C(=O)NCc2ccc3c(c2)cc(C)n3C)c1	?	-0.8%	1.7%	-17.1%	9.28µM*	-21.7%
CN1[C@H]2CC(OC(=O)[C@H](CO)c3ccccc3)C[C@H]1[C@H]1O[C@H]12 (some centres not stated)	/	/	/	-4.0%	-15.6%	/
O=C(NCc1ccc2c(c1)OCO2)C1CCCN1C(=O)Nc1ccc(Cl)cc1 (configuration not stated)	5.8%	-0.7%	-7.7%	2.2%	23.3%	2.9%
